# In the library only some 0.51% were active in any assay of this set; here they are far more common.
# AddAB inh: growth inhibition of E. coli expressing H. pylori AddAB, primary screen, AddAB inhibitor project, absorbance. inhibition, % at 11.9 µM. actives 0.29% (n = 330,000); in the data active = inhibition above about 12%;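 note: 0% = vehicle wells of infected cells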
# E coli growth-1: E. coli V3065 growth inhibition, primary screen, counter-screen for AddAB inhibitor project, absorbance, OD600 | AID 449728, 2010 | inhibition, % at 11.9 µM | actives 0.27% (n = 330,000) | 18 h;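 active = inhibition above the campaign's mean inhibition across all tested compounds plus 3 SD, cut at about 9.9% in these data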;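 note: uninfected addAB+ strain grown without phage in ampicillin broth; 0% = DMSO wells and 100% = ciprofloxacin 0.95 µg/ml wells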
# E coli growth-2: E. coli growth inhibition, primary screen, OD600 | Escherichia coli growth, 23 h; hits give low values | OD600 absorbance (test concentration not listed) | actives 0.21% (n = 330,000);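 active = OD600 absorbance below the run mean of sample wells minus 3.6 SD, in any replicate, cut at about 0.56 in these data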
# phage Ecoli inh: growth loss of phage-infected E. coli, primary screen, RecBCD inhibitor project, absorbance, with phage, HTS; actives 0.26% (n = 360,000); inhibition, % at 11.9 µM; in the data active = inhibition above about 11%
# Tat export inh: E. coli Tat export inhibitors, primary screen, MC4100, TorA-mCherry reporter, fluorescence, single point. actives 0.036% (n = 340,000). inhibition, % at 10 µM. AID 488895, 2010;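 active = mean replicate inhibition at least 50% and at least half of replicates individually reaching 50%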;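 note: exported cargo escapes ClpAP degradation while cytoplasmic cargo is degraded and loses fluorescence; 0% = median of neutral control wells and 100% = median of NaSCN control wells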
# RecBCD conf: growth loss of phage-infected RecBCD+ E. coli, confirmation, RecBCD inhibitor project, absorbance, E. coli V66, T4 gene 2 phage | inhibition, % at 11.9 µM | shares compounds with phage Ecoli inh | actives 45% (n = 890) | E. coli V66 + T4 2- phage, growth OD | AID 651982, 2013;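 active = mean inhibition over triplicates exceeding the hit threshold derived in the original primary screen, cut at about 11% in these data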
# Ecoli viability: E. coli viability inhibition, counter-screen for RecBCD inhibitor project, absorbance, high throughput; shares compounds with phage Ecoli inh; absorbance (OD) growth; inhibition, % at 11.9 µM; actives 29% (n = 890); in the data active = inhibition above about 20%;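 note: E. coli strain V66 grown with compound alone and no phage infection; 0% = bacteria with DMSO vehicle only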
# AddAB phage OD: growth loss of phage-infected AddAB-carrying E. coli, confirmation, counter-screen for RecBCD inhibitor project, absorbance, E. coli V3065, T4 phage; shares compounds with phage Ecoli inh; E. coli expressing H. pylori AddAB + T4 phage, OD growth; gene 2 mutant T4, recBCD-deleted host; inhibition, % at 11.9 µM; actives 45% (n = 890);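 active = mean inhibition above the solvent-only control wells' mean plus 3 SD, cut at about 22% in these data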;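 note: higher means less bacterial growth from phage killing when AddAB is blocked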
# Starred values were filed as active, the others as inactive; x = no result shown.
SMILES,AddAB inh,E coli growth-1,E coli growth-2,phage Ecoli inh,Tat export inh,RecBCD conf,Ecoli viability,AddAB phage OD
O=C(NNC(=O)C1CCN(S(=O)(=O)c2ccccc2)CC1)c1ccccc1O,4,3,0.71,6,-4,x,x,x
CCN1/C(=C/C=C/C=C/C=C/c2sc3ccccc3[n+]2CC)Sc2ccccc21,-1,-2,0.85,2,-9,x,x,x
CCOC(=O)c1cn(CC)c2ccc(Br)cc2c1=O,-1,0,0.69,1,0,x,x,x
C=CCNC(=O)COC(=O)C=Cc1cccs1,x,x,0.72,x,x,x,x,x
Cc1ccc(-c2nc3ccc([N+](=O)[O-])cc3[nH]2)cc1,7,3,0.53,5,0,x,x,x
O=C1c2ccccc2C2=Nc3ccccc3SC(c3cccc(F)c3)C12 (stereo unspecified),8,12*,0.59,16*,-33,12*,9,26*
Cc1ccc(C)c(NS(=O)(=O)c2c(C)nc3sccn3c2=O)c1,-2,0,0.7,99*,-10,-2,-2,-2
O=C1C2C(C(=O)N1/N=C/c1ccc([N+](=O)[O-])o1)C1C=CC2C12CC2 (stereo unspecified),6,3,x,1,-7,x,x,x
O=C(N/N=C/c1c(O)n(Cc2ccccc2)c(=O)c2ccccc12)c1cccnc1,6,11*,0.71,15*,-1,9,11,20
O=C(/C=C/c1ccccc1Cl)c1ccc(O)cc1,1,-1,0.61,-2,9,x,x,x
CCCCCC[N+](C)(C)CCSSCC[N+](C)(C)CCCCCC,0,0,0.65,1,0,x,x,x
Oc1c(C(Nc2ccccn2)c2cccnc2)cc(Cl)c2cccnc12 (stereo unspecified),12,10*,0.68,18*,2,2,5,17
C#CCNC(=O)C1=CC(C2CC2)CC(OCc2ccc(CO)cc2)O1 (stereo unspecified),x,x,0.67,x,x,x,x,x
CN(C)c1ccc(NC(=O)Cn2cc3c(n2)CCCC3)cc1,0,-3,0.77,13*,8,0,-1,4
Oc1ccc(Cc2ccccc2)c2cccnc12,x,x,0.64,15*,x,6,11,17
O=Nc1nc2ncccn2c1-c1ccccc1,x,x,x,15*,4,8,16,95*
CNCCCCOc1ccccc1-c1ccccc1,-1,-1,0.64,21*,2,0,2,4
CC(=NNC(=S)Nc1ccccc1)c1ccccn1,x,x,x,16*,x,7,9,7
COc1ccc(Cn2c(O)c(/C=N/NC(=O)c3cccnc3)c3ccccc3c2=O)cc1,x,x,0.66,15*,4,8,10,14
Cc1cc2ncn(N=Cc3ccc([N+](=O)[O-])o3)c2cc1C,x,x,0.57,x,x,x,x,x
CN(C)c1ccc(C=c2c3ccccc3n3c2c2c([n+]3C)CCCC2)cc1,x,x,x,62*,14,72*,97*,101*
O=C(N/N=C/c1cc(Cl)ccc1O)C(=O)Nc1ccccc1OC(F)(F)C(F)F,12,12*,x,16*,-12,4,7,10
Cc1nc2ccccn2c1C(=O)N/N=C/c1ccc([N+](=O)[O-])o1,9,6,x,7,-10,x,x,x
CCN1C(=O)C2C(c3ccc(C)cc3)N3C(=O)N(c4cccc(Br)c4)C(=O)[C@@]3(CC(C)C)C2C1=O (stereo partly specified),x,x,0.72,x,x,x,x,x
C=CCC(CC(=O)OC(C)(C)C)C(=O)OCC1CCCN1C(=O)C(CC=C)CC(=O)N(CCO)Cc1ccccc1 (stereo unspecified),x,x,0.72,x,x,x,x,x
SMILES,AddAB inh,E coli growth-1,E coli growth-2,phage Ecoli inh,Tat export inh,RecBCD conf,Ecoli viability,AddAB phage OD
CN(C)c1ccc(Sc2ccc3nc(N)nc(N)c3c2)cc1,x,x,x,99*,x,64*,68*,82*
CCCOc1ccc(CNC(=O)c2ccc3nc(N4CCOCC4)sc3c2)cc1,-1,-1,0.75,25*,-12,-1,0,4
CCOc1ccc(/C=C/C(=O)c2cc(Br)ccc(=O)c2O)cc1,13*,9,0.69,16*,1,7,10,3
CN(C)C(=O)N1CCC(C(=O)NCc2ccc(F)cc2)CC1,1,-1,0.73,46*,-7,-3,-2,-2
CCCCCCCCCC[n+]1cccc2c3ccccc3ccc21,x,x,0.13*,12*,-7,2,3,6
Cc1noc(NS(=O)(=O)c2ccc(N)cc2)c1C,10,8,0.66,11*,-2,3,2,23*
Oc1ccc(/C=N/N=C(c2ccccc2)c2ccccc2)c(O)c1O,6,5,x,14*,1,2,4,5
O=C(NNC(=O)c1cc2ccccc2cc1O)Nc1ccc(F)cc1F,12,8,0.71,11*,1,2,5,2
CCn1cc(C(=O)O)c(=O)c2cc(F)c(N3CCN(S(=O)(=O)c4ccc(Br)cc4)CC3)cc21,8,0,x,x,x,x,x,x
NC(=S)N/N=C/c1ccc(C(F)(F)F)cc1,0,2,x,4,-4,x,x,x
CC(=O)OC1CC2CCC3C(CC[C@@]4(C)C3CC([N+]3(C)CCCCC3)C4OC(C)=O)[C@@]2(C)CC1[N+]1(C)CCCCC1 (stereo partly specified),x,x,0.71,x,x,x,x,x
COc1c(O)cc2oc(-c3ccc(O)cc3)cc(=O)c2c1O,3,-1,0.63,3,-7,x,x,x
O=C(NNC(=O)c1ccc2ccccc2c1O)Nc1ccc(F)cc1,10,9,0.73,12*,-2,5,6,8
Nc1nc2ccc(Cl)cc2o1,x,x,0.63,13*,-16,14*,16,37*
CNC(CC(C)C)C(=O)NC1C(=O)NC(CC(N)=O)C(=O)NC2C(=O)NC3C(=O)NC(C(=O)NC(C(=O)O)c4cc(O)cc(O)c4-c4cc3ccc4O)C(O)c3ccc(c(Cl)c3)Oc3cc2cc(c3OC2OC(CO)C(O)C(O)C2OC2CC(C)(N)C(O)C(C)O2)Oc2ccc(cc2Cl)C1O (stereo unspecified),-2,1,x,11*,-35,4,8,15
O=C1CCC(c2ccccc2)=NN1,2,-2,0.7,0,-5,x,x,x
COc1ccc(CC2CN3C(=NCC3C)N2CCNC(=O)c2ccc(C)c(Br)c2)cc1 (stereo unspecified),x,x,0.69,x,x,x,x,x
NC(=O)C1=CC(c2ccc(C(F)(F)F)cc2)CC(OCc2ccc(CO)cc2)O1 (stereo unspecified),x,x,0.71,x,x,x,x,x

# Screening data deposited in PubChem BioAssay by several laboratories.
